Measurements published in PubChem BioAssay AID1159580 (chemical genetic matrix, 2015).
“And” between values parts separate entries of the source, which are not always exact repeats. Equal entries are not always repeated. Screen size: about 5,500 compounds; about 2,000 (36%) were called active. Not shown: some 18% with an inconclusive outcome. Rule as the data show it: active = normalized growth mostly below about 0.91 (no sharp cut-off); inconclusive = no clear call, values can overlap the other calls; inactive = mostly above about 0.92. Some of the results follow.

Test: chemical genetic growth profiling, strain panel (AID 1159580);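 also: tested at 20 µM; growth read once vehicle control cultures reached saturation at 30 °C; 1 = growth at the plate median or of vehicle wells; lower values mean less growth of the strain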
Settings: S. cerevisiae deletion strains, growth OD

Measured: normalized growth

C=C(C)[C@H]1COc2cc3oc(=O)ccc3cc2O1
active: locus YAL021C, strain ccr4, stronger effect = lower value 0.52 | locus YAL026C, strain drs2, stronger effect = lower value 0.51 | locus YBL061C, strain skt5, stronger effect = lower value 0.213 | locus YBR009C, strain hhf1, stronger effect = lower value 0.811 | locus YBR021W, strain FUR4, stronger effect = lower value 0.116 | locus YBR023C, strain chs3, stronger effect = lower value 0.339 | locus YBR231C, strain swc5, stronger effect = lower value 0.786 | locus YBR279W, strain paf1, stronger effect = lower value 0.931 | locus YCL011C, strain gbp2, stronger effect = lower value 0.852 | locus YCL016C, strain dcc1, stronger effect = lower value 0.736 | locus YCL029C, strain bik1, stronger effect = lower value 0.72 | locus YCL061C, strain MRC1, stronger effect = lower value 0.793 | locus YCL069W, strain vba3, stronger effect = lower value 0.783 | locus YCR088W, strain abp1, stronger effect = lower value 0.814 | locus YDL035C, strain GPR1, stronger effect = lower value 0.491 | locus YDL074C, strain BRE1, stronger effect = lower value 0.465 | locus YDL101C, strain DUN1, stronger effect = lower value 0.36 | locus YDL192W, strain arf1, stronger effect = lower value 0.111 | locus YDR069C, strain doa4, stronger effect = lower value 0.888 | locus YDR101C, strain arx1, stronger effect = lower value 0.724 | locus YDR137W, strain rgp1, stronger effect = lower value 0.279 | locus YDR150W, strain NUM1, stronger effect = lower value 0.53 | locus YDR162C, strain NBP2, stronger effect = lower value 0.0606 | locus YDR318W, strain mcm21, stronger effect = lower value 0.62 | locus YDR335W, strain msn5, stronger effect = lower value 0.857 | locus YDR388W, stronger effect = lower value 0.515 | locus YDR502C, strain sam2, stronger effect = lower value 0.387 | locus YEL003W, strain gim4, stronger effect = lower value 0.911 | locus YEL061C, strain CIN8 (second series), stronger effect = lower value 0.447 | locus YER015W, strain faa2, stronger effect = lower value 0.9 | locus YER016W, strain bim1, stronger effect = lower value 0.791 | locus YER110C, stronger effect = lower value 0.747 | locus YER155C, strain BEM2 (second series), stronger effect = lower value 0.444 | locus YER155C, strain BEM2, stronger effect = lower value 0.879 | locus YER167W, strain BCK2, stronger effect = lower value 0.671 | locus YGL086W, strain mad1, stronger effect = lower value 0.578 | locus YGL240W, strain doc1, stronger effect = lower value 0.756 | locus YGL248W, strain PDE1, stronger effect = lower value 0.385 | locus YGL253W, strain hxk2, stronger effect = lower value 0.466 | locus YGR135W, strain pre9, stronger effect = lower value 0.574 | locus YGR252W, strain gcn5, stronger effect = lower value 0.28 | locus YHR013C, strain ard1, stronger effect = lower value 0.692 | locus YHR030C, strain SLT2, stronger effect = lower value 0.272 | locus YHR129C, strain ARP1, stronger effect = lower value 0.554 | locus YHR142W, strain chs7, stronger effect = lower value 0.148 | locus YHR200W, strain rpn10, stronger effect = lower value 0.572 | locus YIL066C, strain RNR3, stronger effect = lower value 0.407 | locus YIL073C, strain SPO22, stronger effect = lower value 0.16 | locus YIL125W, strain kgd1, stronger effect = lower value 0.916 | locus YIR030C, strain dcg1, stronger effect = lower value 0.819 | locus YJL092W, strain hpr5, stronger effect = lower value 0.903 | locus YJL095W, strain BCK1 (second series), stronger effect = lower value 0.107 | locus YJL095W, strain BCK1, stronger effect = lower value 0.0661 and 0.314 | locus YJL129C, strain trk1, stronger effect = lower value 0.452 | locus YJL164C, strain tpk1, stronger effect = lower value 0.871 | locus YJL166W, strain qcr8, stronger effect = lower value 0.662 | locus YJL168C, strain set2, stronger effect = lower value 0.887 | locus YJL187C, strain SWE1 (second series), stronger effect = lower value 0.635 | locus YJL187C, strain SWE1, stronger effect = lower value 0.886
inactive: locus YAL030W, strain snc1, stronger effect = lower value 0.933 | locus YBR171W, strain sec66, stronger effect = lower value 0.938 | locus YBR229C, strain ROT2, stronger effect = lower value 0.956 | locus YDL005C, strain med2, stronger effect = lower value 0.959 | locus YDL040C, strain nat1, stronger effect = lower value 0.957 | locus YDL185W, strain tfp1, stronger effect = lower value 0.924 | locus YDR001C, strain nth1, stronger effect = lower value 0.956 | locus YDR159W, strain sac3, stronger effect = lower value 0.905 | locus YDR195W, strain ref2 1.05 | locus YDR297W, strain sur2, stronger effect = lower value 0.956 | locus YDR334W, strain swr1, stronger effect = lower value 0.921 | locus YDR392W, strain spt3, stronger effect = lower value 0.775 | locus YEL037C, strain rad23, stronger effect = lower value 0.956 | locus YER111C, strain swi4, stronger effect = lower value 0.961 | locus YFR010W, strain ubp6, stronger effect = lower value 0.945 | locus YGL078C, strain dbp3, stronger effect = lower value 0.993 | locus YGL167C, strain pmr1, stronger effect = lower value 0.995 | locus YGL173C, strain kem1, stronger effect = lower value 0.906 | locus YGL227W, strain vid30, stronger effect = lower value 0.932 | locus YHR027C, strain rpn1, stronger effect = lower value 0.929 | locus YHR079C, strain IRE1 (second series), stronger effect = lower value 0.967 | locus YHR079C, strain IRE1, stronger effect = lower value 1.01 | locus YHR094C, strain hxt1, stronger effect = lower value 0.948 | locus YJL115W, strain asf1, stronger effect = lower value 0.977 | locus YJL134W, strain LCB3, stronger effect = lower value 0.934 | locus YJL154C, strain vps35, stronger effect = lower value 0.958
